# HIF-2a block: HIF-2a inhibition. 786-0 RCC cells HIF-2a reporter, luciferase luminescence, overnight. inhibition, % at 18.8 µM. actives 0.72% (n = 360,000);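 active = inhibition of the luminescence signal of 40% or more relative to plate controls, in a single-dose primary screen at 18.75 µM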
# Shn3 3UTR inh: reduces Shn3 3'UTR luciferase signal in osteoblasts | actives 0.52% (n = 360,000) | inhibition, % at 12.5 µM | AID 588674 | Clone20 osteoblast Shn3 3'UTR firefly luciferase, 24 h;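 active = mean inhibition of at least 75% with every replicate also reaching 75%; inconclusive = mean inhibition at least 75% but some replicate below; inactive = mean inhibition below 75%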;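 note: 0% = median of neutral control wells and 100% = pilot-screen positive control compound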
# KKLEB tox: reduces viability of KKLEB cystic fibrosis airway cells; actives 0.36% (n = 360,000); KKLEB CF airway cells viability, ATPlite luminescence, overnight; stronger effect = lower value; cells stimulated with P. aeruginosa culture filtrate; activity change (cytotoxicity), % at 5 µM;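 active = corrected activity change at or below -50% at 5 µM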
# Peg3 prom inh: Peg3 promoter activity inhibition; HeLa PEG-Prom luciferase reporter, luminescence, overnight; inhibition, % at 20 µM; actives 1.7% (n = 360,000); AID 588405;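 active = inhibition of at least 50% at 20 µM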
# CF NFkB block: blocks PAF-induced NF-kB reporter in cystic fibrosis cells; KKLEB NF-kB-GFP reporter, GFP fluorescence overnight; inhibition, % at 5 µM; actives 0.86% (n = 360,000); AID 588850;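 active = at least 50% inhibition at 5 µM, scaled per plate between neutral and stimulator controls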;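 note: PAF is a Pseudomonas aeruginosa culture filtrate used as stimulus; plate controls were PAF-stimulated DMSO wells for no effect and unstimulated DMSO wells for full effect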
# MITF TRPM1 inh: inhibitors of MITF-driven TRPM1 promoter in melanoma cells; AID 488899; SK-MEL-5 TRPM1 promoter luciferase, 24 h; inhibition, % at 12.5 µM; actives 0.83% (n = 330,000);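 active = mean inhibition across replicates of 60% or more, whatever share of single replicates reaches that level; inconclusive = some that reach 60%, reason not given; inactive = mean inhibition across replicates below 60%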
# Numbers without * were called inactive; ? = inconclusive; nt = no result shown. This is a sample that favours compounds with a hit; in the whole collection about 2.8% have one here.
SMILES,HIF-2a block,Shn3 3UTR inh,KKLEB tox,Peg3 prom inh,CF NFkB block,MITF TRPM1 inh
O=C1C=C(c2ccc3c(c2)OCO3)CCC1,-44,-34,-5,-45,-26,-11
Cc1ccc(C)c(OCC(=O)Nc2ccccc2C(=O)N2CCOCC2)c1,7,17,-6,15,27,5
Cc1cc(C(=O)N/N=C/c2ccc(-c3cccc(Cl)c3)o2)n[nH]1,-10,nt,-6,-1,-15,6
Cc1cccc(CSc2nc(N)c(C#N)c(-c3cccs3)c2C#N)c1,25,47,-20,63*,19,8
CC(C)(C)OC(=O)NCc1ccc(CNC(=O)c2[nH]cnc2C(=O)NC2CCN(C(=O)OC(C)(C)C)CC2)cc1,4,3,-2,61*,8,21
Cc1cc(NC(=O)NN2CCOCC2)nn1-c1c(Cl)cccc1Cl,20,0,-4,4,5,-1
CC1=NN(c2ccc(C)c(C)c2)C(=O)/C1=C\C=C\c1ccc([N+](=O)[O-])o1,-1,95*,-41,88*,38,84*
Cc1ccccc1-n1sc2cc(F)ccc2c1=O,-30,-16,1,73*,6,6
O=C(NC(c1ccc(F)cc1)c1cnccn1)C1CCN(CCOc2ccc(Cl)cc2Cl)CC1 (configuration not stated),-9,-5,-8,0,-6,nt
NC(CCc1ccccc1)c1csc(Nc2ccc(C(=O)c3ccccc3)cc2)n1 (configuration not stated),-10,6,-11,88*,25,nt
CN1C(=O)/C(=C/c2cc(N=Nc3ccccc3)ccc2O)SC1=S,-56,18,-52*,16,74*,16
COc1cccc(-c2cccc(-c3nc(C(=O)NCc4ccc5c(c4)OCO5)cc4c3[C@H](CCO)N(S(=O)C(C)(C)C)C4)c2)c1 (some centres not stated),4,-5,-12,-10,17,nt
O=C(c1cc(C(=O)NCCc2ccccc2)c(=O)n(CCc2ccccc2)c1)c1cc(Cl)ccc1O,10,44,-24,52*,36,-7
COc1cc(/C=N/N(c2ccccc2)c2ccccc2)ccc1O,-26,-27,6,-28,-13,1
COc1ccccc1CN1CCC(CNS(=O)(=O)c2cc(-c3cc(C)no3)ccc2OC)CC1,5,-16,14,12,-19,-4
Cn1nc(N)c2c(-c3ccc(Cl)cc3)c(C#N)c(N)nc21,29,28,-7,7,35,4
COc1ccc(C(=O)Nc2ccc(Oc3nc(C)nc4sc(-c5ccccc5)cc34)cc2)cc1OC,-9,-18,-53*,-1,48,-1
S=C(NCCCN1CCOCC1)N1CCN(c2nc(-c3ccc(Cl)cc3)cs2)CC1,6,1,-12,75*,27,31
Nc1c(-c2ccc(Cl)cc2)cnc2c(-c3ccccc3)cnn12,-257,-72,-12,-119,2,-73
COc1cccc(CNC(=O)c2ccc(OCC(=O)N3CCOCC3)c(OC)c2)c1,13,4,-6,-1,6,-2
O=C(Nc1ccc(Cl)cn1)C1CCN(c2ncnc3c2nc2n3CCCCC2)CC1,17,57,2,5,4,22
CC(=O)[C@@]1(O)CC[C@H]2[C@@H]3CCC4=CC(=O)CC[C@]4(C)[C@H]3[C@@H](O)C[C@@]21C,20,9,30,-13,48,-10
COc1ccc(C2c3ccc4ccccc4c3Oc3ncn(CCN4CCOCC4)c(=N)c32)cc1 (configuration not stated),27,13,-12,102*,11,77*
CCCCCCCCN1C(=O)[C@H](CC(=O)NCC2CCCCC2)C[C@@]2(C(=O)OC)CCCCC=C12,-18,nt,nt,nt,nt,nt
CC(=O)N1c2ccc(S(=O)(=O)N3CCC(C(=O)Nc4cccc(F)c4)CC3)cc2CC1C (configuration not stated),19,86*,-21,8,-6,13
SMILES,HIF-2a block,Shn3 3UTR inh,KKLEB tox,Peg3 prom inh,CF NFkB block,MITF TRPM1 inh
c1cncc(-c2nnc3sc(C4CCCCC4)nn23)c1,-2,9,-8,9,-3,-5
CC(C)C1CC(CCNCc2ccc3c(c2)OCO3)(c2ccccc2)CCO1 (configuration not stated),15,15,-7,-22,7,-15
O=c1c2cc(C(F)(F)F)ccc2sn1-c1ccccc1,-242,-44,-10,-83,51*,nt
CC1CCC(C(C)C)C(OC(=O)C[n+]2cc(-c3ccc(Cl)cc3)n3c2CCCCC3)C1 (configuration not stated),-11,60,-16,45,26,87*
CCSC1=C(C#N)C2(CCCCC2)C(C#N)=C(N)N1,-51,-6,-11,-16,13,-9
O=C1N(c2ccccc2C(F)(F)F)O[C@]1(c1ccccc1)C1CCCC1,5,-3,1,77*,47,17
CNc1nc(-c2ccccn2)nnc1-c1ccccc1,11,56,-2,20,-4,4
CCCOc1cccc(-c2cc(C(=O)N/N=C/c3ccccn3)c3ccccc3n2)c1,-35,38,-20,5,-6,90*
CCC1(O)C(=O)OCc2c1cc1n(c2=O)Cc2cc3c(N)cccc3nc2-1 (configuration not stated),37,12,-17,69*,86*,72*
COC(=O)[C@]1(Cc2ccccc2)N[C@H](CN(C)C(=O)Nc2ccc(Cl)cc2)[C@@H]2C(=O)N(C)C(=O)[C@@H]21,4,-9,1,7,3,3
CC(C)[C@@H]1CC[C@@H](C)C[C@H]1OC(=O)C[n+]1cc(-c2ccc(Cl)cc2)n2c1CCCCC2,-15,79,-44,50,48,79*
Cc1cc(C)c(S(=O)(=O)/N=C2\C=C(NS(=O)(=O)c3ccccc3)C(=O)c3ccccc32)c(C)c1,8,9,21,10,51*,25
CN(Cc1ccccc1)C(=O)c1ccc2nc([C@@H]3O[C@H](CO)[C@H](O)[C@H](O)[C@H]3O)[nH]c2c1,11,-9,1,12,-1,nt
CC(=O)c1sc(-c2ccc(F)cc2)cc1NS(=O)(=O)c1ccccc1,4,1,-28,9,3,3
